Results filed as inconclusive are left out. Active and inactive are the calls of the source.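 The calls were made as follows, unless noted: active = viability at or under a set limit in both replicates, limit being median viability minus 3 SD (cut at about 48% in these data, passing the limit was not always enough); inconclusive = at or under the limit in just one replicate; inactive = at or above the limit in both replicates.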
Assays:
[1] = reducers of endogenous Her2 protein level, primary screen, SKBR3 breast tumor cells, AlphaScreen, ATP viability (AID 461;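 active = Her2 level under about 52% in both replicate screens, with viability over 70% of control, limit read from the data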;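 as to Her2 level: lower value means less Her2 protein in the cells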;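 as to viability: percent of carrier control wells set as 100% viability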); details: 18-24 h, measured here: SKBR3 viability, ATP luminescence, at 10 µM
[2] = biological target: Receptor tyrosine-protein kinase erbB-2 (Homo sapiens) (UniProt P04626); test: as above; details: 18-24 h, at 10 µM, stronger effect = lower value
[3] = SK-BR-3 cell growth inhibitors, pilot screen, 24 h, human (AID 572;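 active = viability at or below 10% of carrier control in both of two separate runs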;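 also: compound exposure lasted between 18 and 24 h rather than exactly 24 h; 100% = carrier-treated control wells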); details: SK-BR-3 viability, CellTiter-Glo luminescence, at 10 µM, stronger effect = lower value
[4] = HUVEC growth inhibition – cell-based, human, primary screen (AID 575;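 active = viability at or below 30% in both replicate assays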;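 also: 100% = median of untreated cell wells with 0.1% DMSO on each plate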); details: HUVEC proliferation, CellTiter-Glo luminescence, 72 h; at 10 µM; stronger effect = lower value
[5] = growth inhibitors of H69AR lung tumor, primary screen, human, duplicate replicates (AID 580); details: H69AR lung tumor cells viability, ATP luminescence, 72 h; at 10 µM; stronger effect = lower value;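 also: 100% = mean luminescence of untreated wells and 0% = no signal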
[6] = reversal of MRP1-mediated doxorubicin resistance, pilot screen, H69AR cells, doxorubicin co-treatment (AID 601;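 active = viability loss from added drug above about 55%, and viability with drug at most 40%, in both replicates, limit read from the data, passing the limit was not always enough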); details: CellTiter-Glo, 72 h, at 10 µM; for differential viability (reversal): stronger effect = higher value
[7] = 384-well plate pilot, post-Golgi transport modulator project, inhibition of yeast transport mutant growth (AID 636; in the data active = inhibition above about 31%); details: absorbance 615 nm, about 18 h, stronger effect = higher value
[8] = growth suppression of yeast trafficking mutant, preliminary HTS, modulators of trafficking downstream of Golgi apparatus project, 1536-format plate, OD 615 nm (AID 637; in the data active = inhibition above about 30%); details: yeast transport mutant growth, absorbance 615 nm, 18 h; stronger effect = higher value
[9] = OD615 S. cerevisiae growth inhibition, permissive medium, pilot counter-assay, permissive growth control for S. cerevisiae lifespan shortening project (AID 705;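 active = growth inhibition above 25% in both replicates, a cutoff set 3 SD above the mean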); details: OD615, 24 h, at 10 µM, stronger effect = higher value
[10] = Restrictive medium S. cerevisiae growth inhibition, OD615, pilot screen of yeast lifespan reduction project, restrictive growth control (AID 706;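 active = growth inhibition above a set limit, 3 SD over mean compound inhibition, in both replicates, cut at about 43% in these data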;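 also: modified DeaD lifespan yeast strain shifted to restrictive glucose medium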); details: OD615, 48 h, at 10 µM, stronger effect = higher value
[11] = viability gain of MRP-1-high H69AR cells under doxorubicin, pilot screen, MRP-1 activator project, CellTiter-Glo, duplicate (AID 807;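 active = viability increase at or above a cutoff of the median across tested compounds plus 3 SD, cut at about 8.5% in these data, passing the limit was not always enough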;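 also: compound pretreatment 18-22 h then 72 h combined with doxorubicin; 0% = doxorubicin alone and 100% = vehicle without doxorubicin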); details: H69AR viability with doxorubicin, CellTiter-Glo luminescence; at 10 µM; stronger effect = higher value
[12] = growth suppression of beta-catenin knockout HCT116, pilot screen, human colon tumor cells (AID 823;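 active = cell viability at or below a set limit in both duplicate runs, the limit being the all-compound median minus 4 SD, cut at about 23% in these data, passing the limit was not always enough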;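 also: 0% = wells killed by 20 µM Hyamine and 100% = untreated DMSO cell wells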); details: CellTiter-Glo, 60 h, at 10 µM, stronger effect = lower value
[13] = growth suppression of PTEN-deleted HCT116, pilot screen, cell-based, HCT116 clonal line, CellTiter-Glo (AID 824;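 active = viability at or below 27.92% in each of two runs, the all-compound median minus 4 SD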;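 also: 0% = 20 µM Hyamine control and 100% = vehicle cell control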); details: 60 h, at 10 µM, stronger effect = lower value
[14] = inhibitors of the yeast RAM network, pilot screen, dse1pr::URA3 reporter, 5-FOA selection (AID 869;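 active = inhibition over a set limit, the all-compound mean plus 3 SD, in both replicate runs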;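 also: 0% = DMSO wells with no growth and 100% = 10 µM 1-NA-PP1 with full growth; RAM network block rescues cells from 5-FOA so hits raise OD615 growth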); details: S. cerevisiae dse1pr::URA3 5-FOA growth, OD615, 2 d; at 10 µM; stronger effect = higher value; strain carries analog-sensitive mutant Cbk1 kinase
[15] = RAM signaling pathway blockade in yeast – S. cerevisiae, Pdr1DBD-CYC8 efflux-inhibited sensitized strain, primary screen (AID 1298;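 active = RAM network inhibition above 8.4% in each of two replicates, 3 SD over the compound average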;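 also: 0% = DMSO untreated cells without growth and 100% = 10 µM 1-NA-PP1 full growth; higher means more yeast growth rescued from 5-FOA killing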); details: S. cerevisiae cbk1-as DSE1-URA3 strain, 5-FOA growth OD615, 2 d; at 50 µM; stronger effect = higher value
[16] = H69AR cells + 2 uM doxorubicin, measured here: viability with 2 uM doxorubicin, stronger effect = lower value
[17] = H69AR cells, compound alone cytotoxicity

Receptor tyrosine-protein kinase erbB-2 (Homo sapiens), sequence (P04626 whole entry, looked up): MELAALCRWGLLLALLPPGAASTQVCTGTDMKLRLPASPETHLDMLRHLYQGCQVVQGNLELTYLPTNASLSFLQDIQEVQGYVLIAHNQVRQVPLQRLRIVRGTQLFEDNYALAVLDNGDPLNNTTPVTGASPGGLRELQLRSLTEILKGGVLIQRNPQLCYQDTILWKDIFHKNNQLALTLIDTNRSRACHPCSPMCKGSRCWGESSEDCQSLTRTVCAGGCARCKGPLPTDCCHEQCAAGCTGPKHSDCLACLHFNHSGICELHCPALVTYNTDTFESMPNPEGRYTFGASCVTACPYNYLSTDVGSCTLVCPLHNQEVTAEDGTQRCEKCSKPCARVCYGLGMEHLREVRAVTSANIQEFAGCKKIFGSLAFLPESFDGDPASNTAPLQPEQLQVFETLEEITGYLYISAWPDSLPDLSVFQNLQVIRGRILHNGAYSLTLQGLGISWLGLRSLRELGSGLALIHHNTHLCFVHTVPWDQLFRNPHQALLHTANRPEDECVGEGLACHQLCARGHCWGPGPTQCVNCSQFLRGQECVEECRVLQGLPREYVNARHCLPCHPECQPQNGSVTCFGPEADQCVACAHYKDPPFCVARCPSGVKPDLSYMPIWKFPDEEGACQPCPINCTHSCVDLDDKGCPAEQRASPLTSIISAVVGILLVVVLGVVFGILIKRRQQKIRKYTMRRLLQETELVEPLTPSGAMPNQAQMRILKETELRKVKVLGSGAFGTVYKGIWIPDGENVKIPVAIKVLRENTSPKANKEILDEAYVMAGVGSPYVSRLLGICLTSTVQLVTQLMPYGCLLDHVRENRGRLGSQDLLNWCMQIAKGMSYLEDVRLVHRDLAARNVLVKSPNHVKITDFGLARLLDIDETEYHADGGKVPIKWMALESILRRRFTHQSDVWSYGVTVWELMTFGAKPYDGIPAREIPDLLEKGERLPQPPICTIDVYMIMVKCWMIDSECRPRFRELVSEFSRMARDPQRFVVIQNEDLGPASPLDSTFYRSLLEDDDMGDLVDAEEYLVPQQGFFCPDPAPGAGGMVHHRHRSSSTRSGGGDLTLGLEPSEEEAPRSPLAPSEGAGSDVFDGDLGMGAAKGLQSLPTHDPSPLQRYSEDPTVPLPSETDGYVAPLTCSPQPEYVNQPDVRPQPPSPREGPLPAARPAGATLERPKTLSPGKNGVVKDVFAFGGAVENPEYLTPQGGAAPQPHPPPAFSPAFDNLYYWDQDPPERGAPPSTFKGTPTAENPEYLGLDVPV

| SMILES | viability [1] | Her2 level [2] | viability [3] | viability [4] | viability [5] | differential viability (reversal) ([6]; H69AR cells + 2 uM doxorubicin) | viability [6, 16] | viability [6, 17] | inhibition [7] | inhibition [8] | growth inhibition [9] | growth inhibition [10] | viability increase [11] | viability [12] | viability [13] | inhibition [14] | RAM network inhibition [15] |
| --- | --- | --- | --- | --- | --- | --- | --- | --- | --- | --- | --- | --- | --- | --- | --- | --- | --- |
| CCOC(=O)CCc1c(C)nc2cc(-c3ccc(F)cc3)[nH]n2c1=O | 97% | 99% (inactive) | 97% (inactive) | 97.6% (inactive) | 101% (inactive) | 8.37% (inactive) | 92.2% | 101% | -5.45% (inactive) | -7.33% (inactive) | -13.1% (inactive) | -4.2% (inactive) | -1.53% (inactive) | 95.8% (inactive) | 95.1% (inactive) | 1.8% (inactive) | 1.51% (inactive) |
| Cc1cccc(Cn2c(SCC(=O)Nc3ccccc3)nc3c2c(=O)[nH]c(=O)n3C)c1 | 81.5% | 97% (inactive) | 81.5% (inactive) | 93.9% (inactive) | 81.8% (inactive) | -0.02% (inactive) | 81.8% | 81.8% | -1.33% (inactive) | 0% (inactive) | -12.4% (inactive) | -8.03% (inactive) | -1.01% (inactive) | 91% (inactive) | 71% (inactive) | 1.79% (inactive) | 5.01% (inactive) |
| CC1CCN(C(=O)Cn2cc3c(n2)CCCC3)CC1 | 97% | 116% (inactive) | 97% (inactive) | 97.1% (inactive) | 96.4% (inactive) | -4.43% (inactive) | 101% | 96.4% | 6.67% (inactive) | -4.5% (inactive) | -7.6% (inactive) | -2.46% (inactive) | 0.91% (inactive) | 100% (inactive) | 99.9% (inactive) | 0.615% (inactive) | 3.48% (inactive) |
| CCCCc1ccc(NC(=O)C2CCCO2)cc1 (stereo not given) | 92% | 122% (inactive) | 92% (inactive) | 93.5% (inactive) | 103% (inactive) | 20.8% (inactive) | 82.2% | 103% | -4.87% (inactive) | -5.33% (inactive) | 2.46% (inactive) | 2.07% (inactive) | 2.53% (inactive) | 100% (inactive) | 94.5% (inactive) | 1.05% (inactive) | 3.17% (inactive) |
| Cc1nnc(SCCn2c(N3CCC(Cc4ccccc4)CC3)nc3c2c(=O)[nH]c(=O)n3C)s1 | 82.5% | 93.5% (inactive) | 82.5% (inactive) | 78.1% (inactive) | 79.4% (inactive) | 8.24% (inactive) | 71.1% | 79.4% | -5.21% (inactive) | -5.56% (inactive) | -2.44% (inactive) | 5.62% (inactive) | -4.95% (inactive) | 78.6% (inactive) | 75.7% (inactive) | 3.93% (inactive) | 5.98% (inactive) |
| CCCN1CCN(CCCNC(=O)Cn2ncc3c4ccccc4n(C)c3c2=O)CC1 | 99% | 120% (inactive) | 99% (inactive) | 101% (inactive) | 102% (inactive) | 5.29% (inactive) | 96.8% | 102% | 0.9% (inactive) | 5.17% (inactive) | 4.22% (inactive) | -10.6% (inactive) | -1.73% (inactive) | 96.7% (inactive) | 95.8% (inactive) | 1.89% (inactive) | -0.33% (inactive) |
| CCSC1=C(C#N)C(c2ccccc2OC)CC(=O)N1 (stereo not given) | 92% | 97.5% (inactive) | 92% (inactive) | 86.3% (inactive) | 99.8% (inactive) | 6.97% (inactive) | 92.8% | 99.8% | -1.73% (inactive) | -2.33% (inactive) | -3.36% (inactive) | 0.71% (inactive) | 0.28% (inactive) | 94.1% (inactive) | 91.6% (inactive) | 1.78% (inactive) | 1.8% (inactive) |
| Cc1ccc(-c2cc(C(F)(F)F)n3nc(C(=O)N4CCCC4)cc3n2)cc1 | 101% | 84.5% (inactive) | 101% (inactive) | 108% (inactive) | 111% (inactive) | 11.3% (inactive) | 100% | 111% | -0.68% (inactive) | 3.65% (inactive) | -13.3% (inactive) | 1.45% (inactive) | -2.2% (inactive) | 96.9% (inactive) | 89% (inactive) | 1.95% (inactive) | 4.14% (inactive) |
| Cc1cccnc1-n1c(CCN2C(=O)c3ccccc3C2=O)nc2ccccc2c1=O | 89.5% | 106% (inactive) | 89.5% (inactive) | 89.2% (inactive) | 95.1% (inactive) | 4.03% (inactive) | 91.1% | 95.1% | 1.28% (inactive) | -10.3% (inactive) | 6.29% (inactive) | -3.29% (inactive) | -2.01% (inactive) | 102% (inactive) | 97.4% (inactive) | 0.525% (inactive) | 3.68% (inactive) |
| Cc1cc(NC(=O)CSc2nc3c(c(=O)n2Cc2ccccc2)SC(C)C3)no1 (stereo not given) | 104% | 106% (inactive) | 104% (inactive) | 74.5% (inactive) | 92.1% (inactive) | 15.8% (inactive) | 76.3% | 92.1% | -3.33% (inactive) | -1.83% (inactive) | -2.67% (inactive) | -0.455% (inactive) | -2.6% (inactive) | 100% (inactive) | 92.4% (inactive) | 2.35% (inactive) | 8.6% (inactive) |
| Cc1cccc(NC(=O)c2ccccc2O)c1C | 60% | 75.5% (inactive) | 60% (inactive) | 59.2% (inactive) | 93.3% (inactive) | 4.91% (inactive) | 88.4% | 93.3% | -5.95% (inactive) | -3.61% (inactive) | 2.66% (inactive) | 1.19% (inactive) | -1.89% (inactive) | 86.5% (inactive) | 86.3% (inactive) | 1.33% (inactive) | 2.03% (inactive) |
| COc1ccccc1N(CC(=O)NCc1ccccn1)S(C)(=O)=O | 126% | 105% (inactive) | 126% (inactive) | 89.2% (inactive) | 95.7% (inactive) | 4.02% (inactive) | 91.6% | 95.7% | -1.3% (inactive) | -1.17% (inactive) | -1.19% (inactive) | -24.7% (inactive) | -3.02% (inactive) | 97.3% (inactive) | 91.5% (inactive) | 0.815% (inactive) | 4.8% (inactive) |
| CC1=C(C(N)=O)C(c2ccncc2)n2nc(-c3ccccc3Cl)nc2N1 (stereo not given) | 96% | 96.5% (inactive) | 96% (inactive) | 90.1% (inactive) | 100% (inactive) | 13.3% (inactive) | 86.9% | 100% | 0.53% (inactive) | -3.11% (inactive) | -8.2% (inactive) | 6.52% (inactive) | -0.22% (inactive) | 94% (inactive) | 98.8% (inactive) | 1.56% (inactive) | -0.11% (inactive) |
| CCOC(=O)CSc1nnc(Cn2c(=O)sc3ccccc32)n1C | 96% | 94% (inactive) | 96% (inactive) | 87% (inactive) | 96.7% (inactive) | 11.1% (inactive) | 85.5% | 96.7% | 3.33% (inactive) | -2.5% (inactive) | 1.56% (inactive) | 7.89% (inactive) | 1.76% (inactive) | 107% (inactive) | 106% (inactive) | 0.27% (inactive) | 3.51% (inactive) |
| CC1CCCN(S(=O)(=O)c2coc(C(N)=O)c2)C1 (stereo not given) | 87.5% | 119% (inactive) | 87.5% (inactive) | 82.6% (inactive) | 94.6% (inactive) | -23.4% (inactive) | 118% | 94.6% | -0.51% (inactive) | 1% (inactive) | -19.2% (inactive) | -4.31% (inactive) | -0.1% (inactive) | 108% (inactive) | 99.5% (inactive) | 1.33% (inactive) | 2.99% (inactive) |
| COc1ccc(NC(=O)c2cc(C3CC3)on2)c(OC)c1 | 96.5% | 91.5% (inactive) | 96.5% (inactive) | 86.7% (inactive) | 91.2% (inactive) | -7.87% (inactive) | 99.1% | 91.2% | 0% (inactive) | 1.17% (inactive) | 4.41% (inactive) | 9.96% (inactive) | -1.92% (inactive) | 101% (inactive) | 92.2% (inactive) | -0.14% (inactive) | 4.64% (inactive) |
| Cc1ccc(S(=O)(=O)Cc2ccc(C(=O)N3CCN(Cc4ccccc4)CC3)o2)cc1 | 86.5% | 80.5% (inactive) | 86.5% (inactive) | 106% (inactive) | 85.8% (inactive) | -8.85% (inactive) | 94.6% | 85.8% | -0.9% (inactive) | 3.5% (inactive) | 0.06% (inactive) | -3.51% (inactive) | -1.59% (inactive) | 97.3% (inactive) | 94.9% (inactive) | 1.59% (inactive) | 6.48% (inactive) |
| CCOC(=O)C(CC)(CCC(=O)O)c1csc(N)n1 (stereo not given) | 99% | 98.5% (inactive) | 99% (inactive) | 101% (inactive) | 102% (inactive) | 7.83% (inactive) | 94.2% | 102% | -8.4% (inactive) | -2.74% (inactive) | -4.72% (inactive) | -9.94% (inactive) | -1.31% (inactive) | 96.8% (inactive) | 98.3% (inactive) | 0.94% (inactive) | -1.93% (inactive) |
| CCOC(=O)N1CCC(Nc2nc3ccccc3n3cnnc23)CC1 | 94% | 89.5% (inactive) | 94% (inactive) | 85.8% (inactive) | 87.1% (inactive) | 5.21% (inactive) | 81.9% | 87.1% | -0.13% (inactive) | 3.17% (inactive) | 0.55% (inactive) | -10.8% (inactive) | -4.12% (inactive) | 102% (inactive) | 95.2% (inactive) | 1.23% (inactive) | 4.35% (inactive) |
| Cc1nc2sc(C(c3cccs3)N3CCC(C(N)=O)CC3)c(O)n2n1 (stereo not given) | 92.5% | 128% (inactive) | 92.5% (inactive) | 100% (inactive) | 91.8% (inactive) | -4.42% (inactive) | 96.2% | 91.8% | -3.73% (inactive) | -1% (inactive) | -0.435% (inactive) | 3.77% (inactive) | -0.3% (inactive) | 101% (inactive) | 94.2% (inactive) | 0.69% (inactive) | 4.12% (inactive) |

Reference: PubChem BioAssay
